Records with an inconclusive call do not appear. Values without a mark were called inactive. Activity calls are given as the source filed them. Calls come from the whole dose curve; as a rule, active = well fitted activation curve with a large enough effect in the signal ratio in the repeat runs (not every such curve was filed as active); inconclusive = weak or mixed curves; inactive = flat fitted curve, though single readings scatter; the % refers to the signal ratio.
test: qHTS assay to identify small molecule agonists of H2AX (AID 1224845); details: CHO-K1 phospho-H2AX Ser139 HTRF, 3 h; series mostly up to 154 µM
Text: National Center for Advancing Translational Sciences [NCATS]
NIH Chemical Genomics Center [NCGC]
U.S. Environmental Protection Agency [EPA]
National Institutes of Environmental Health Sciences [NIEHS]
National Toxicology Program [NTP]
U.S. Food and Drug Administration [FDA]
HTRF phospho-H2AX (Ser139) assay (Cisbio Bioassays, US) enables the quantitative detection of the histone variant H2AX when phosphorylated on serine 139. When double-stranded DNA breaks, either by ionizing radiation or endogenous physiological processes, H2AX becomes phosphorylated at Ser139. This phospho-Ser139 serves as a sensitive biomarker for the detection of such breaks, localizing the site of DNA repair. So, HTRF phospho-H2AX Ser139 is a pertinent assay to study genome stability, the cell cycle, DNA repair, and it serves as a biomarker for cancer, and to understand aging. Wild type CHO-K1 cells were used to identify the inducers of Phospho-H2AX Ser 139 from the Tox21 10K compound collections.
Tox21 Assay Protocol Summary:
The CHO-K1 cells suspended in culture medium containing 10% FBS were dispensed at 1000 cells/ 3 ul/well in 1536-well white wall/solid bottom plates (Greiner Bio-One North America, NC) using a Multidrop Combi (Thermo Fisher Scientific Inc., Waltham, MA). After the assay plates were incubated at 37C overnight, 23 nl of compounds at 15 concentrations (from 5-48 columns) or positive control (from 1 to 4 columns) were transferred to the assay plates using a Pintool station (Wako, San Diego, CA) into each well resulting in a final DMSO concentration of 0.76%. After 3hr incubation at 37C, 1 uL/well Supplemented Lysis buffer (diluted 100 fold blocking reagent in lysis buffer) (HTRF Phospho-H2A.X (S139) Assay kit from Cisbio US Inc., Bedford, MA) was added using a Flying Reagent Dispenser (FRD) (Aurora Discovery, CA). After 10sec spin at 1000 rpm in a plate centrifuge, the assay plates were incubated at room temperature for 30 min. Then followed by the addition of 1 uL/well detection buffer (containing a mixture of two antibodies, one labeled with cryptate, Anti pH2AX (S139)-K and another labeled with d2, Anti H2AX-d2) using FRD. After incubation at room temperature for 24 hr, the time resolved fluorescence at excitation 320 nm and emissions at 665 nm and 620 nm was measured using an Envision plate reader (PerkinElmer, Waltham, MA).
% is set by controls: 0 for no effect and ±100 for the full control effect.

| SMILES | outcome | activation (H2AX phosphorylation) |
| --- | --- | --- |
| C=CC(=O)CCCCC | inactive | – |
| CN(C)C(C)(C)CO | inactive | – |
| CC1(C)O[C@H]2CC(=O)OC[C@]23[C@H]2CC[C@@]4(C)[C@H](c5ccoc5)OC(=O)[C@H]5O[C@]54[C@]2(C)C(=O)C[C@@H]13 | inactive | – |
| O=C1c2ccccc2C(=O)c2cc(Cl)ccc21 | – | 2.59% [at 14 µM] |
| CN(C)CC/C=C1/c2ccccc2COc2ccc(CC(=O)O)cc21 | inactive | – |
| CC(=O)OC1CCCCC1C(C)(C)C (stereo not given) | inactive | – |
| CC(S)C(C)S (stereo not given) | inactive | – |
| COc1ccc2c(c1)c1c3n2CCN(C)C3=NCC1 | inactive | – |
| O=C(O)c1cc2ccccc2nc1C(=O)O | inactive | – |
| Cc1ccc(C(C)NC(=O)[C@@H](NC(=O)OC(C)C)C(C)C)cc1 (stereo not given in full) | inactive | – |
| CC(=O)O[C@H]1C[C@@H]2CC[C@@]1(C)C2(C)C | inactive | – |
| C=CC(=O)OCC1CCCO1 (stereo not given) | inactive | – |
| C/C(CC(C)C)=N\O | inactive | – |
| CC(CO)(CO)CO | inactive | – |
| O=C(O)CSCC(=O)NC1CCSC1=O (stereo not given) | inactive | – |
| O/N=C/C=N/O | inactive | – |
| CO[Si](CCCn1c(=O)n(CCC[Si](OC)(OC)OC)c(=O)n(CCC[Si](OC)(OC)OC)c1=O)(OC)OC | inactive | – |
| CC12CCC(C1)C(C)(C)C2O (stereo not given) | inactive | – |
| CCCCOCC(C)O (stereo not given) | inactive | – |
| CN1C[C@@H]2C[C@H]1CN2c1cc2c(cc1F)c(=O)c(C(=O)O)cn2C1CC1 | – | -0.432% [at 31.6 µM] |

| SMILES | outcome | activation (H2AX phosphorylation) |
| --- | --- | --- |
| CCC(C(=O)OCCN1CCOC(c2ccccc2)C1C)c1ccccc1 (stereo not given) | inactive | – |
| COC(=O)CCCCC(CCSS/C(CCO)=C(\C)N(C=O)Cc1cnc(C)nc1N)SC(C)=O (stereo not given) | inactive | – |
| CC(C)c1ccc(C=O)cc1 | inactive | – |
| OC[C@@H](O)C(O)[C@@H](O)CO (stereo not given in full) | inactive | – |
| CCCCCCCCCOC(=O)CCCCC(=O)OCCCCCCC | inactive | – |
| [O]=[Mo](=[O])=[O] | – | -3.3% [at 31.6 µM] |
| C=C(C)[C@@H]1CC=C(C)C(=O)C1 | inactive | – |
| CC(=O)O[Si](C)(OC(C)=O)OC(C)=O | inactive | – |
| O=C(O)CCCCCC(=O)O | inactive | – |
| CC(C)(CO)C(O)C(=O)NCCCO (stereo not given) | inactive | – |
| CCCCCC(C)O (stereo not given) | inactive | – |
| CCC(=O)Oc1ccc2c(c1)CC[C@@H]1[C@@H]2CC[C@@]2(C)[C@H]1C[C@@H](OC(=O)CC)[C@@H]2OC(=O)CC | inactive | – |
| O=C1CCCCO1 | inactive | – |
| CCOC(=O)CC1(C)OCC(C)O1 (stereo not given) | inactive | – |
| CNCCS(=O)(=O)O | inactive | – |
| COc1ccc(CCO)cc1 | inactive | – |
| C=CCN1C[C@H](C(=O)N(CCCN(C)C)C(=O)NCC)C[C@@H]2c3cccc4[nH]cc(c34)C[C@H]21 | inactive | – |
| COC(=O)c1cccc(Cl)c1 | inactive | – |
| c1ccc(-c2nn[nH]n2)cc1 | inactive | – |
| N[C@@H](CSCCCO)C(=O)O | – | 1.1% [at 31.6 µM] |

— PubChem BioAssay (Tox21)
